Z-score data for 72 compounds are collected here from PubChem BioAssay AID488969 (Vanderbilt High Throughput Screening Facility, 2010).

Over roughly 110,000 compounds, “z-score” has its median near -0.1; the highest 2% begin near 2. The sample holds the highest values, similar compounds and a random draw of the others, so the mix is not that of the screen. Calls of active or inactive are those of the source.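 The calls were made as follows: active = z-score in the third read window above 3 or below -3; inactive = the rest.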

For this test, the target named is Metabotropic glutamate receptor 8 (Rattus norvegicus) (UniProt P70579). As to the kind of experiment: mGluR8 Gi/Go-coupled signaling modulation – cell-based, rat, thallium flux, HTS, primary screen (AID 488969). The following applies: HEK293 rat mGluR8, GIRK (G protein-gated inwardly rectifying potassium channel) thallium flux, FluoZin2; at 10 µM; stronger effect = higher value; submaximal glutamate (EC20) added with thallium.
Sequence of Metabotropic glutamate receptor 8 (Rattus norvegicus) (P70579 whole entry, looked up): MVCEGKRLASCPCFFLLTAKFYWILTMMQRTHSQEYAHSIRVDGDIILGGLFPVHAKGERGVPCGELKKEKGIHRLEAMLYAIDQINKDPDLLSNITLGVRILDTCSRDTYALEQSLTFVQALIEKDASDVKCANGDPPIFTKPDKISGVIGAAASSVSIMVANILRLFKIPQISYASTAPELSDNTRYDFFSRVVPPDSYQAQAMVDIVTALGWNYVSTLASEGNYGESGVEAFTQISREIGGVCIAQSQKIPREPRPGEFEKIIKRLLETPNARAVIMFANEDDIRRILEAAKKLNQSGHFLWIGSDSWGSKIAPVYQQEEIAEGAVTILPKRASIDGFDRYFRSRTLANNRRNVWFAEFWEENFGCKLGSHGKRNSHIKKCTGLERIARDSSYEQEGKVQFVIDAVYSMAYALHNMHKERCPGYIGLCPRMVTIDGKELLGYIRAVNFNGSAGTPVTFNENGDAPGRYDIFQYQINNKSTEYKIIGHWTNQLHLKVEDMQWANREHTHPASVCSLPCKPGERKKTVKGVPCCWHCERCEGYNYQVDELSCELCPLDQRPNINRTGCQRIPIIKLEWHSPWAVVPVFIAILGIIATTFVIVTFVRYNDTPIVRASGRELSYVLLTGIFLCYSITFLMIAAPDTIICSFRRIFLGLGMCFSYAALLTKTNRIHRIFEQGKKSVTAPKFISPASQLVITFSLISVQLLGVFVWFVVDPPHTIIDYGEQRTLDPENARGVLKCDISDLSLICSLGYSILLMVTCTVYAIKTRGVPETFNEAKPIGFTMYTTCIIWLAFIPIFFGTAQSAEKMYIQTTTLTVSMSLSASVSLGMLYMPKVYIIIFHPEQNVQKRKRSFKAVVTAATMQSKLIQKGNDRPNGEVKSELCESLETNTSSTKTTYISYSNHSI
`CC(C)n1nc(C(=O)OCC(=O)c2c[nH]c3ccccc23)c2ccccc2c1=O` displayed a z-score of -2.75. For `CC(=O)Oc1ccc2oc(=O)c3c(c2c1)CCCN3C(=O)CN1CCN(c2ncccn2)CC1` the value was -0.26; for `O=C(Cn1c(=O)oc2cc(S(=O)(=O)N3CCCCCC3)ccc21)NC1CCCCCCC1`, -0.034; for `S=C(Nc1ccc(Cl)cc1)c1sc(N2CCCCC2)nc1N1CCOCC1`, -0.435. `Cc1ccc2nc3sc(C(=O)Nc4c(C)[nH]c(=O)[nH]c4=O)c(N)c3cc2c1` gave a z-score of -0.158.

On to `O=C1CN(Cc2ccccc2)C(=NCc2ccco2)S1`, for which the z-score worked out at -0.501. Compound `CCOC(=O)C1CCCN(C(=S)Nc2cccc(Cl)c2C)C1` (configuration not stated) yielded a z-score of -0.429. For `CCN(CC)S(=O)(=O)c1ccc(C(=O)Nc2nnc(C(C)C)s2)cc1` the value was -0.2; for `O=C(NC1CC1)c1ccc2c3c(cccc13)CC2`, -0.311. For `COc1cc(C2CC(=O)c3c(ccc4ccccc34)N2)ccc1O` (configuration not stated) the value was 0.11. `O=C1CC(c2ccccc2)=Nc2ccccc2N1`: the z-score stood at -0.0288.

As for `Cc1ccc(C)c(NC(=S)NC(NC(=O)/C=C/c2ccccc2)C(Cl)(Cl)Cl)c1` (configuration not stated), the z-score turned out to be -0.264. To `O=C(Cn1cc(C(F)(F)F)cc(Cl)c1=O)NCCc1ccccc1` belongs -0.155. `CCc1ccc(NS(=O)(=O)c2cc(OC)ccc2OC)cc1` had a z-score of -0.868.

Consider `CCOC(=O)C1=C(C)Nc2sc(C(=O)c3ccc(C)cc3)c(N)c2C1c1ccc(C(=O)OC)cc1` (configuration not stated), for which the z-score is -0.284. For `Nc1cc(=O)nc(SCC(=O)N(C2CCCCC2)C2CCCCC2)n1-c1ccccc1` the value was -0.245; for `COC(=O)c1sccc1NC(=O)Cc1ccc(Br)cc1`, -0.0914. Regarding `Cn1c(=O)[nH]c2cc(Cl)cnc21`, the z-score is 0.0453. For `O=C(CS(=O)(=O)Cc1ccccc1)Nc1ccc(S(=O)(=O)N2CCOCC2)cc1` the value was -0.109; for `Cc1ccc(C)n1-c1ccc(C(=O)NCC2CCCO2)cc1` (configuration not stated), -0.25; for `Cc1ccc(C)n1-c1ccc(N2CCOCC2)nc1`, -0.064. In the case of `COc1cc(C(=O)OCCN2CCCCC2)ccc1O`, the z-score is 0.0129. For `Cc1nc2sccc2c(=O)n1-c1cccc(Cl)c1` the value was -0.144.

As to `O=C(N/N=C\c1cc(Br)cs1)C1COc2ccccc2O1` (configuration not stated), the z-score came out at 2.32. Compound `N=C1CCCN1CC(=O)c1ccc(Cl)cc1` had a z-score of 0.073. For `O=C(O)c1ccc(CNCc2c(Cl)cccc2Cl)cc1` the value was 0.0291; for `O=C(NCCN1CCCC1)c1ccc2c(=O)n(CCc3ccccc3)c(=O)[nH]c2c1`, 1.17. For `Cc1nn(C)c(C)c1/C=C1/SC(=S)NC1=O` the value was 0.492; for `COC(=O)c1c(NC(=O)CN(c2ccccc2)S(C)(=O)=O)sc2c1CCCC2`, 0.77. To `CCn1c(=N)n(CC(=O)c2ccco2)c2ccccc21` belongs 0.33; to `O=C(Nc1ccc2c(c1)OCO2)N1CCN(c2ccccc2Cl)CC1`, -0.291. Compound `CCCC(=O)NC(c1cccs1)c1cc([N+](=O)[O-])c2cccnc2c1O` (configuration not stated) displayed a z-score of 2.37. In turn, `O=C(NCC(=O)N(Cc1cccs1)C(C(=O)NC1CCCCC1)c1ccco1)c1cccs1` (configuration not stated) registered a z-score of -0.518. Turning to `O=C(CN(Cc1ccco1)C(=O)c1ccc(Cl)cc1)Nc1ccc(Cl)c(Cl)c1`, the z-score is -0.0983. For `CC(C)C(C)(C#N)NC(=O)CSc1nnc(-c2ccncc2)n1Cc1ccccc1` (configuration not stated) the value was 0.023; for `CCOC(=O)N1CCN(CC(=O)Nc2ccc(C)c(Br)c2)CC1`, -0.241; for `Cc1nn(C(=O)c2ccccc2)c2c1C(=O)CC(C)(C)C2`, 2.47.

In turn, `Cc1nc(N2CCN(C)CC2)c2c(C)c(C(=O)Nc3ccc(C)c(F)c3)sc2n1` yielded a z-score of -0.555.

`CCN(CC)S(=O)(=O)c1ccc(NC(=O)COC(=O)c2ccc(-n3nc(C)cc3C)cc2)cc1` returned a z-score of 0.0126. For `Cc1cc(N2CCCCC2)nc2ccc(NC(=O)c3ccc(Br)o3)cc12` the value was -1.58; for `Cc1cc(C)n(C(=O)c2ccc(C)c(F)c2F)n1`, -0.238; for `Cc1ccc(OCC(=O)Nc2sc3c(c2C#N)CCC3)cc1C`, -0.0369. Compound `CCOc1ccc(NC(=O)Cn2nnc(-c3ccccc3NC(=O)c3cccs3)n2)cc1` registered a z-score of -0.124. For `O=c1[nH][nH]c(-c2ccccc2)c1C=Nc1ccccc1` the value was -0.278; for `COc1ccc(C)cc1S(=O)(=O)Nc1cccc(Cl)c1Cl`, 3.68 (active); for `COc1ccc(CNC(=O)CSCc2cccc(Cl)c2)cc1`, -0.235. For `Cc1cc2c(cc1C)C(c1ccccc1Br)CC(=O)N2` (configuration not stated) the value was 0.617; for `CCN=c1scc(-c2cccs2)n1/N=C/c1cc(OC)ccc1O`, 2.02. To `O=C(c1ccccc1)c1ccc(OCC(O)CN2CCOCC2)cc1` (configuration not stated) belongs -0.0655; to `O=C(CSc1nc2ccccc2n1CCc1ccccc1)NC1CCS(=O)(=O)C1` (configuration not stated), 2.39; to `Clc1ccc(C2=C3CCCCn4c(-c5ccccc5)c[n+](c43)C2)cc1`, 0.498. Take `CCOC(=O)CSc1n[nH]c(NC(=O)c2cccc(C(F)(F)F)c2)n1`: the z-score amounted to -0.122. `COc1ccc2c(c1)c1nc3ccccc3nc1n2Cc1ccc(OC(C)C)c(OC)c1`: the z-score stood at -0.644. For `COC(=O)Nc1ccc([N+](=O)[O-])cc1OC` the value was -0.117; for `Cc1ccccc1NC(=O)C(C#N)Cc1cccnc1` (configuration not stated), 2.26; for `CC(=O)c1cccc(NC(=S)NC(=O)c2ccccc2Cl)c1`, 1.17.

For `CCOc1ccc(NC(=O)CCNc2c(N3CCCC3)c(=O)c2=O)cc1`, the z-score was -0.437. `COc1cccc(C2C(C(C)=O)=C(O)C(=O)N2CCc2c[nH]c3ccccc23)c1` (configuration not stated) displayed a z-score of -0.32. For `COc1ccc(OCc2ccc(C(=O)NN)cc2)cc1` the value was 0.222; for `Cc1ccc(NC(=O)c2cc(NC(=O)CCC(=O)O)ccc2N2CCCCC2)cc1`, 4.06 (active). `Cn1ncc(Cl)c1C(=O)Nc1ccncc1` came in with a z-score of 0.243. Consider `Cc1cccc2cc(CN(Cc3ccc(F)cc3)C(=O)C(F)(F)F)c3nnnn3c12`, for which the z-score is -0.681. Compound `Nc1nc(CN2CCC(Cc3ccccc3)CC2)nc(Nc2ccccc2)n1` yielded a z-score of 2.39. `O=C(Cn1c(CC(=O)N2CCOCC2)nc2ccccc21)Nc1ccc2c(c1)OC(F)(F)O2`: the z-score was 1.15. For `O=c1c2ccccc2nc(-c2ccccc2)n1/N=C/c1ccc([N+](=O)[O-])cc1`, the z-score was 6.71 (active). `CC1Oc2ccccc2N(CC(=O)NCC2CCCO2)C1=O` (configuration not stated): the z-score was -0.413. `Cc1cc(O)c2c(-c3ccccc3)cc(=O)oc2c1` had a z-score of 2.16.

Turning to `CCCCNC(=S)NC(=O)c1ccc(Cl)cc1Cl`, the z-score was 3.01 (active).

As to `CC(=O)c1ccc(Cc2ncc(C(F)(F)F)cc2Cl)s1`, the z-score is -0.823.

In turn, `Cc1nc(Nc2ccc(F)cc2)[nH]c(=O)c1CCC(C)C` came in with a z-score of -0.00139. To `COc1cc(NC(=O)C2CC2C)c(C(=O)O)cc1OC` (configuration not stated) belongs -0.191.

Compound `Cc1ccc(C)n1-c1sc2c(c1C#N)CCCC2` yielded a z-score of -0.0485.
